This is an account of results in ChEMBL document CHEMBL3988442, “University of Dundee, Small-Polar-MMV Screening Library” (2021).

Each structure is given as a SMILES string. The campaign covered roughly 48,000 compounds. About 13,000 (27%) showed an effect of 50% or more. The list shows a part of the results.

For this assay, the system named is Wolbachia pipientis. Put plainly: Anti-Wolbachia Cell-Based Screen. The format is functional. On the set-up: scale not given: in the data most compounds retested in dose-response had high values. Conditions: 5 µM.
Take `COc1cc(Cl)ccc1CNC(=O)N(C)C(C)CS(C)(=O)=O` (stereo not drawn): the “Percent Effect” value is given as 2.125%.

On to `Clc1ccc2cccnc2c1CN1CCCC1Cn1cncn1` (stereo not drawn), for which the “Percent Effect” value is -9.545%.

Consider `CN1CCN(CC2CC2)C(=O)C12CCN(C(=O)c1cnccn1)CC2`, for which the “Percent Effect” value is given as -10.28%.

For `COc1ccccc1CN(Cc1cccc(C)c1)C(=O)[C@@H](N)CC(=O)O`, the “Percent Effect” value is listed as 3.134%.

`COc1cccc2c1OCC(C(=O)NCCc1nnc(C)s1)C2` (stereo not drawn): the “Percent Effect” value is listed as 6.125%.

On to `Cc1nn(CC(=O)N2CCN(c3ncccn3)CC2)c(C)c1Cl`, for which the “Percent Effect” value is 17.26%.

On to `CCN(Cc1ccoc1)C(=O)NC1CCN(CC2CC2)C1` (stereo not drawn), for which the “Percent Effect” value was -6.123%.

Regarding `Cc1ccc(CNCc2c(C)nn(C)c2N(C)C)cn1`, the “Percent Effect” value was found to be -12.73%.

For the compound `O=c1[nH]c2cc(S(=O)(=O)N3CCC(c4ccsc4)CC3)ccc2o1`, the “Percent Effect” value is on record as 12.73%.

Consider `COCCN(C)Cc1cc(Cl)ccc1OCC(O)CN1CCCCCC1` (stereo not drawn), for which the “Percent Effect” value is 95.86%.

As to `Cn1cnc2cc(C(=O)N3CCN(CCO)[C@@H]4CS(=O)(=O)C[C@@H]43)ccc21`, the “Percent Effect” value was determined as -4.245%.

For the compound `O=C1NCCO[C@H]2CN(C(=O)Cc3csc4ccccc34)CC[C@@H]12`, the “Percent Effect” value is on record as 14.47%.

Take `CCOc1ccc(CCCC(=O)N2CCC(c3nnn[nH]3)CC2)cc1C`: the “Percent Effect” value is listed as 92.44%.

Consider `CCC(O)CNC(=O)c1coc(COc2ccc3sc(C)nc3c2)n1` (stereo not drawn), for which the “Percent Effect” value is 7.295%.

Take `CC(=O)N1CC[C@H]2OCC[C@@]2(C(=O)NCc2cnc(C)cn2)C1`: the “Percent Effect” value is 98.12%.

Regarding `c1ccc(-c2nc3c(c(NCCc4c[nH]cn4)n2)CCNC3)cc1`, the “Percent Effect” value is reported as 7.707%.

Turning to `Cc1ccc(O)c(CNC2CCc3nc(C)nn3C2)n1` (stereo not drawn), the “Percent Effect” value is reported as 92.84%.

Turning to `CCCN1CCN(C(=O)c2ccc3nc(C)oc3c2)[C@H]2CS(=O)(=O)C[C@H]21`, the “Percent Effect” value is given as -5.857%.

On to `COCCO[C@H]1CCN(Cc2ccoc2)[C@H]1Cc1cccnc1`, for which the “Percent Effect” value stood at 85.57%.

Regarding `Fc1ccc(CCN2CCC(c3nnc(-c4cccnc4)o3)CC2)cc1`, the “Percent Effect” value was -17.22%.

As to `Cc1n[nH]c(SCC(=O)NC(c2ccccn2)C(C)C)n1` (stereo not drawn), the “Percent Effect” value is listed as 0.231%.

`Cc1cnn(CC2CN(Cc3nc4ccccc4n3C)CCO2)c1` (stereo not drawn): the “Percent Effect” value came to 109.8%.

On to `CCOCC(O)CN1CCN(C(=O)c2cc(Cl)ccc2F)CC1` (stereo not drawn), for which the “Percent Effect” value worked out at 107.8%.

As for `O=C(O)C(F)(F)F.c1cnc(N2CCO[C@H]3CN(CC4CCC4)C[C@H]32)cn1`, the “Percent Effect” value was found to be 107.5%.

`Cc1ccc(N2CC[C@H]3OCC[C@@]3(C(=O)NCC3CC3)C2)nn1`: the “Percent Effect” value came to 112.3%.

With `CCN1CCOC(CNCc2cnc(N(CC)CC)s2)C1` (stereo not drawn), the “Percent Effect” value was 78.01%.

In the case of `CN(Cc1ncc[nH]1)c1nc(-c2ccccn2)nc2c1CCNCC2`, the “Percent Effect” value was determined as -0.01551%.

As to `Cc1cc(C)nc(C2CCN(C(=O)CO)CC2)n1`, the “Percent Effect” value amounted to 128.5%.

For the compound `CCn1cnnc1C1CCN(C(=O)c2cccc(C)c2C)CC1`, the “Percent Effect” value is recorded as 94.12%.

In the case of `Cc1ccccc1-n1cc(-c2ccnc(N[C@H](CO)C(C)C)n2)cn1`, the “Percent Effect” value was found to be -13.53%.

Turning to `CS(=O)(=O)NC[C@H]1OC[C@H]2CN(Cc3ccsc3)CC[C@H]21.O=C(O)C(F)(F)F`, the “Percent Effect” value worked out at 114.3%.

For `NC(=O)c1cncc(-n2ccc(-c3cnccn3)n2)c1`, the “Percent Effect” value is given as -26.19%.

With `CN1CCC(Oc2ccc(-n3ccnc3-c3ccncc3)cc2)CC1`, the “Percent Effect” value is 114.7%.

On to `COC(=O)CCc1c(C)nc2cc(O)nn2c1C`, for which the “Percent Effect” value was 10.93%.

As to `CC(C)N(Cc1cccc(Cl)c1)Cc1nnsc1Cl`, the “Percent Effect” value is on record as 2.005%.

As for `CCN(C)C[C@@H]1CN(S(=O)(=O)c2ccc(OC)cc2)C[C@@H]1CO`, the “Percent Effect” value is given as 9.662%.

As to `CS(=O)(=O)Cc1ccc(OCc2ccc(F)cc2)cc1`, the “Percent Effect” value was -17.41%.

As for `Cc1nc(N(C)C/C=C/c2ccccc2)c2cnn(C)c2n1`, the “Percent Effect” value is given as 1.614%.

Take `N#Cc1cc(Br)ccc1NC1CCN(CC(N)=O)CC1`: the “Percent Effect” value is on record as -6.071%.

Take `O=C(Nc1cccc(N2CCN(CC3CC3)CC2)c1)N1CCCC1`: the “Percent Effect” value was 0.3876%.

In the case of `CC(C)(C)OC(=O)N1CCC(NC2CC2)CC1`, the “Percent Effect” value is -10.91%.

Turning to `CC(C)N1CCC(Cc2cc(-c3cccc(C(=O)O)c3)ncn2)C1` (stereo not drawn), the “Percent Effect” value is given as -6.349%.

`CC(C)c1nc2n(n1)CC(NCc1nc(-c3ccccn3)no1)CC2` (stereo not drawn): the “Percent Effect” value is given as 1.998%.

Take `O=C(c1ccc(O)nc1)N1CCN(C(=O)c2ccc(F)c(F)c2)CC1`: the “Percent Effect” value is -0.8885%.

Turning to `Cn1ccnc1CNc1c(F)cccc1-n1cccn1`, the “Percent Effect” value is recorded as -3.206%.

Consider `CCc1noc(CN2CCC(C(=O)Nc3cnn(CC)c3)CC2)n1`, for which the “Percent Effect” value amounted to 82.9%.

Consider `CC(C)c1nc(CN(C)C(=O)CNS(=O)(=O)c2cccs2)cs1`, for which the “Percent Effect” value was determined as -16.12%.

As to `CC(OCC1CC1)C(=O)N1CCCN(c2ncccc2C#N)CC1` (stereo not drawn), the “Percent Effect” value was 0.6677%.

With `CC(C)N1C[C@H](O)C[C@H]1c1nc(-c2ccc(OC(F)(F)F)cc2)no1`, the “Percent Effect” value is reported as -2.832%.

Regarding `Cc1nc(Nc2ncccn2)cc(C2CCCN2C2CCOCC2)n1` (stereo not drawn), the “Percent Effect” value came out at -10.06%.

Take `Cn1ccnc1CC1CCCN(C(=O)Nc2cccn(C)c2=O)C1` (stereo not drawn): the “Percent Effect” value is listed as -3.094%.

With `Cc1nc(CCC(=O)NC2CCC2)cc(C2CCCNC2)n1` (stereo not drawn), the “Percent Effect” value was 108.9%.

On to `Cc1nc(C(C)(C)NC(=O)Nc2ccc(C#N)cc2)no1`, for which the “Percent Effect” value is 2.937%.
